Reference: PubChem BioAssay AID1159524 (National Center for Advancing Translational Sciences (NCATS), 2015)
The campaign covered roughly 410,000 compounds. About 5,100 (1.2%) were called active. About 8% were inconclusive and are not listed. Many of the other results were omitted from the sample, so actives are more common in it than they were. Values without a mark were called inactive. Calls come from the whole dose curve; tested in HEK293T cells.

test: High Throughput Screening for Foot and Mouth Disease Virus Antivirals; settings: FMDV antiviral cell-based qHTS; series mostly up to 57.9 µM; activity change, negative = inhibition: at the top concentration; note: read-out not given here; nearly all actives have a fitted effect of over 45% in size
% is set by controls: 0 for no effect and ±100 for the full control effect; potency is the fitted concentration of half-maximal effect.

Row | Compound | activity change, negative = inhibition | Potency
1 | CC(C)c1csc(CN2CCC(CO)(Cc3ccccc3)CC2)n1 | -8.62% | 
2 | CN(C)C(=O)[C@@H]1C[C@@H](Sc2nc3ccccc3[nH]2)CN1Cc1ccc(Cl)cc1 | 39.8% | 
3 | COCCn1c(=O)c(-c2cccs2)nc2cncnc21 | -16.5% | 
4 | COc1ccc(-c2ccc(Nc3ccc(S(=O)(=O)N4CCCC4)cc3)nn2)cc1OC |  | 14.1 µM (active)
5 | CCOC(=O)c1ccc(NC(=O)CC2C(=O)N(c3cccc(OC)c3)C(=O)N2C2CCCCC2)cc1 (stereo not drawn) | -24.8% | 
6 | O=c1cnc2cnc(Nc3ccccc3)nc2n1Cc1ccc(F)cc1 | -18.2% | 
7 | c1ccc(Cc2nn3c(Cn4cnc5ccccc54)nnc3s2)cc1 |  | 14.1 µM (active)
8 | COc1ccc(Nc2ncnc3ccc(Br)cc23)c(OC)c1 |  | 3.98 µM (active)
9 | C[C@@H]1CN(Cc2ccc3c(c2)CN(Cc2ccc(Oc4ncccn4)cc2)CCO3)C[C@H](C)O1 | -3.92% | 
10 | CC(C)c1nnc(NC(=O)COC(=O)/C=C/c2ccc([N+](=O)[O-])cc2)s1 | -20.7% | 
11 | O=c1oc2ccccc2c(O)c1C(c1ccccc1O)c1c(O)c2ccccc2oc1=O | -1.16% | 
12 | CCOc1ccc(NC(=O)CC2C(=O)N(c3cccc(OC)c3)C(=O)N2C2CCCCC2)cc1 (stereo not drawn) | -13.3% | 
13 | C1CC[C@H]([C@@]23C[C@H](C[C@H]4CCCN[C@H]42)[C@@H]2CCCCN2C3)NC1 | -4.28% | 
14 | CC(C)N1C[C@@H](NCc2ccccc2O)C[C@H]1C(=O)N1CCN(c2cccc(C(F)(F)F)c2)CC1 | -12.8% | 
15 | CCCCC(=O)N(C)c1c(CC)nc2c(OCc3ccc(Cl)cc3Cl)cccn12 | -24.1% | 
16 | Cc1ccccc1NC(=O)Cn1c(=O)n(CCCCC(=O)NCc2ccccc2Cl)c(=O)c2ccccc21 | -24.8% | 
17 | Cc1cc(C)cc(OCC(=O)Nc2c(C(=O)c3ccccc3)oc3ccccc23)c1 | 12.3% | 
18 | COc1ccc(CNc2ncnc3ccc(-c4cccnc4)cc23)c(OC)c1 | -28.8% | 
19 | COc1ncc2nc(-c3ccc(Cl)cc3)c(=O)n(C)c2n1 | 9.77% | 
20 | COC(=O)N1CCC[C@@]2(CCN(C(=O)NC(C)C)C2)C1 | -20.7% | 
21 | COc1ccc2c(c1)CCc1cnc(-n3ncc(C(=O)NCCN4CCOCC4)c3C)nc1-2 | -7.65% | 
22 | CC(=O)Nc1cc(C(=O)N2CCc3c(Cl)cccc3C2)cc2ncn(CCc3ccccn3)c12 | -13.7% | 
23 | CCOc1ccc(C(=O)c2cn(Cc3ccc(F)cc3)c3ccc(F)cc3c2=O)cc1 | -2.69% | 
24 | CC(C)NC(=O)N1CC[C@@]2(CCCN(C(=O)c3ccco3)C2)C1 | 0.879% | 

Row | Compound | activity change, negative = inhibition | Potency
25 | COc1cc2c(cc1OC)[C@@H]1C(=O)c3ccc(O)c(CC=C(C)C)c3OC1CO2 (stereo partly drawn) | -14.3% | 
26 | COc1ccc(-c2nn(C)c(=O)c3ccccc23)cc1CNC(=O)C1CCCCC1 | -10.7% | 
27 | Cc1cccc(N2CCN(C(=O)c3cnc(N4CCCC4)nc3C)CC2)c1C | -25.6% | 
28 | O=S(=O)(NCC(c1ccccc1)N1CCc2ccccc21)c1ccccc1 (stereo not drawn) | -18% | 
29 | CCC(=O)N1CCc2cc(S(=O)(=O)NC(Cc3ccccc3)C(=O)NCc3ccc(C)cc3)ccc21 (stereo not drawn) | 7.8% | 
30 | O=C1CC(c2nnc(Cc3ccc(Cl)cc3)o2)CN1c1ccccc1 (stereo not drawn) | 1.46% | 
31 | Cc1ccc(CN2CCC(CNC(=O)c3cnn(-c4ccc(C)cc4)c3C3CCN(C(=O)OC(C)(C)C)CC3)CC2)cc1 | -4.3% | 
32 | O=C(Nc1ccccc1C(=O)N1CCOCC1)c1ccc(CSc2ccccc2)cc1 | 0% | 
33 | CCc1nn(CCCC(=O)NCc2ccccc2OC)c(=O)c2cc3occc3n12 | -17.4% | 
34 | COc1ccc(NC(=O)C2=CC(c3ccc(OC)c(OC)c3)=NS(=O)(=O)N2C)cc1 |  | 31.6 µM (active)
35 | CCn1c(=O)c2ccccc2n(CC(=O)N2CCCc3ccccc32)c1=O | -17.3% | 
36 | COc1ccc(S(=O)(=O)NCC(c2ccc(N(C)C)cc2)N2CCCC2)cc1 (stereo not drawn) | -22.1% | 
37 | O=C(NCC1Cc2cc(F)cc(-c3cnccn3)c2O1)C1COc2ccccc2O1 (stereo not drawn) | 19.2% | 
38 | CC(C)(O)CCC(O)[C@@](C)(O)C1CC[C@]2(O)C3=CC(=O)C4CC(O)C(O)C[C@]4(C)C3CC[C@]12C (stereo partly drawn) | 19% | 
39 | OC[C@@H]1CN(C2CCCC2)C[C@H](n2cnc3c(NC4CCC4)ncnc32)O1 | -7.88% | 
40 | COc1ccc(Cl)cc1-n1c(CCC(=O)O)ccc1-c1ccc(C)cc1 | -13.1% | 
41 | COc1ccc(OC)c(-c2csc(-c3c(N)c(C(=O)c4ccccc4)n4ccccc34)n2)c1 | 0% | 
42 | COc1ccc(NC(C)=O)cc1NC(=O)CN1CCN(C2c3ccccc3-c3ccccc32)CC1 |  | 31.6 µM (active)
43 | Cc1ccc(S(=O)(=O)N2CCCc3cc(NS(=O)(=O)c4cc(C)ccc4C)ccc32)cc1 | 38.1% | 
44 | CCC(C)(C)NC(=O)CN(C(=O)C(=O)Nc1ccc2c(c1)OCCO2)C(C)(C)CC | 12.4% | 
45 | CC1=CC(C)(C)Nc2ccc(OC(=O)CN3C(=O)C4CCCCC4C3=O)cc21 (stereo not drawn) |  | 20 µM (active)
46 | O=C(O)c1ccc2c(c1)C(=O)N(c1ccc(/C=C/C(=O)c3ccccc3)cc1)C2=O |  | 14.1 µM (active)
47 | Cc1cnc(C(=O)N2CCOc3ccc(CN4CCCC(C(=O)c5cccnc5)C4)cc3C2)[nH]1 (stereo not drawn) | -28.1% | 
48 | COc1ccc(C(C(=O)NC2CCCCC2)N(C(=O)CCl)c2ccccc2Cl)cc1 (stereo not drawn) | 6.66% | 
